The text below walks through data of PubChem BioAssay (NCI).

This is part of a sample that, as a whole, favours compounds with a hit. Of some 79,000 tested, about 15% had one in any assay. Values without a mark were called inactive. Calls of active or inactive are those of the source. Cut-off read from the data, not from the text of the source: active = growth inhibition above about 70%; inactive = the rest.

The nature of test [1]: NCI Yeast Anticancer Drug Screen. Data for the rad50 strain (AID 155).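 Note: 0% = growth of vehicle-only cultures of the same strain.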 The settings on record: S. cerevisiae rad50 strain growth inhibition; at 50.0 µM; active compounds read high. Put shortly:
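Inhibition values express reduced yeast growth in compound-treated cultures relative to vehicle-treated controls.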

Test [2] in a line: NCI Yeast Anticancer Drug Screen. Data for the mec2-1 strain (AID 157). The conditions noted are these: S. cerevisiae mec2-1 strain, at 50.0 µM, active compounds read high. Put shortly:
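Vehicle-treated cultures served as reference for growth inhibition of compound-exposed mec2-1 yeast.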

Test [3] can be described thus: NCI Yeast Anticancer Drug Screen. Data for the sgs1 mgt1 strain (AID 161).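 Note: 0% = growth of cultures given vehicle only.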 The settings on record: S. cerevisiae sgs1 mgt1 strain, at 50.0 µM, active compounds read high. Put shortly:
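Mutant yeast exposed to compound; growth scored against vehicle-only wells.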

Test [4] is described as follows: NCI Yeast Anticancer Drug Screen. Data for the cln2 rad14 strain (AID 165).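 Note: 0% = growth equal to vehicle treated cultures.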 The settings on record: S. cerevisiae cln2 rad14 strain, at 50.0 µM, active compounds read high. The essentials: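 Each compound was tested on cln2 rad14 yeast. Inhibition of growth was calculated against vehicle-exposed controls.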
A short description of test [5]: NCI Yeast Anticancer Drug Screen. Data for the bub3 strain (AID 167). The settings on record: S. cerevisiae bub3 mutant strain, at 50.0 µM, active compounds read high. The essentials: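 Steps: expose the mutant yeast strain to compound; grow alongside vehicle-treated cultures; measure growth; express inhibition against the vehicle cultures.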
The nature of test [6]: NCI Yeast Anticancer Drug Screen. Data for the mlh1 rad18 strain (AID 175). The settings on record: S. cerevisiae mlh1 rad18 strain growth inhibition; at 50.0 µM; active compounds read high. The essentials:
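Vehicle-treated cultures served as the reference for growth inhibition in a yeast strain carrying DNA damage repair alterations exposed to each compound.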

For `CCOC(=O)C1=C2c3ccc4cc(OC)ccc4c3CCC2(C)C(=O)C1` (stereo unspecified), the growth inhibition in test [1] is -19.1%; in test [2], 15.5%; in test [3], -2.55%; in test [4], -21.1%; in test [5], -11.2%; in test [6] it was -21.1%.

For the compound `O=C(Nc1ccccc1)Sc1nc2ccccc2s1`, the growth inhibition in test [1] is 24.5%; in test [2], 17.8%; in test [3] it was 45.5%; in test [4] it was 13.7%; in test [5], 53.9%; in test [6], 27.6%.

Consider `c1ccc(C2=NC(c3ccccc3)N=C(c3ccccc3)N2)cc1`, for which the growth inhibition was -0.75% in test [1]; 10.3% in test [2]; 6.1% in test [3]; -6% in test [4]; 9.75% in test [5]; 13.2% in test [6].

As for `Clc1cccc(Cl)c1C1SCc2nc3ncccc3n21` (stereo unspecified), the growth inhibition in test [1] was 14.1%; in test [2] it was 16.6%; in test [3] it was 34.4%; in test [4], 16.9%; in test [5] it was 10.6%; in test [6], 0.4%.

Turning to `CC(C)Sc1nc2ccc(NC(=O)/C=C/C(=O)O)cc2s1`, the growth inhibition in test [1] was 18.9%; in test [2], 8.65%; in test [3], 4.95%; in test [4], 14.1%; in test [5], 13.7%; in test [6], 12.1%.

Turning to `CCOC(=O)C1=C(C)N(Cc2ccccc2)C2(O)C1=CC(=O)C(Cl)=C2Cl` (stereo unspecified), the growth inhibition is 72.8% (active) in test [1]; 45.5% in test [2]; 46.8% in test [3]; 54.9% in test [4]; 49.5% in test [5]; 42.4% in test [6].

Turning to `CCOC(=O)/C(Cc1ccc2c(c1)OCO2)=N\O`, the growth inhibition in test [1] is -3.05%; in test [2], -16.1%; in test [3], -12.9%; in test [4], -2.25%; in test [5], 2.25%; in test [6], -1.1%.

For the compound `O=C(O)CCC1(c2ccccc2)CCCCC1`, the growth inhibition is 6.1% in test [1]; 13.9% in test [2]; 11.6% in test [3]; 10.2% in test [4]; 47.7% in test [5]; -0.9% in test [6].

On to `COC(=O)C1(CC(=O)CC(=O)CC2(C(=O)OC)NC(=S)NC(=O)C2C#N)NC(=S)NC(=O)C1C#N` (stereo unspecified), for which the growth inhibition is -17.4% in test [1]; 19.9% in test [2]; -24.6% in test [3]; 4.05% in test [4]; 5.55% in test [5]; 13.8% in test [6].

For the compound `CCOC(=O)c1cnc(SCc2ccccc2)[nH]c1=O`, the growth inhibition in test [1] is -6.1%; in test [2], -9.8%; in test [3] it was -17.7%; in test [4], -3.7%; in test [5] it was -16.6%; in test [6], -13.3%.

Consider `Cn1c(=O)c2[nH]c(C(=O)O)nc2n(C)c1=O`, for which the growth inhibition is 17.4% in test [1]; -2.35% in test [2]; 5.7% in test [3]; 9.35% in test [4]; -8.3% in test [5]; 9.85% in test [6].

Turning to `CCCc1c(OC(=O)c2ccc([N+](=O)[O-])cc2)cccc1OC(=O)c1ccc([N+](=O)[O-])cc1`, the growth inhibition in test [1] was 20.1%; in test [2] it was 1.1%; in test [3], 12.8%; in test [4], 18.1%; in test [5], -3.95%; in test [6] it was 7.55%.

Regarding `C=CC(CO)N(CC)CC` (stereo unspecified), the growth inhibition in test [1] was 9.55%; in test [2], 8.7%; in test [3], 7.25%; in test [4], 13.3%; in test [5] it was 1.8%; in test [6] it was 11.3%.

For the compound `CC(C)OP(=O)(OC(C)C)C([CH2][Sn]([CH3])([CH3])[Cl])P(=O)(OC(C)C)OC(C)C`, the growth inhibition is 5.75% in test [1]; -0.8% in test [2]; 0.45% in test [3]; 0.25% in test [4]; -2.1% in test [5]; -1.45% in test [6].

On to `CCC(=O)C(OC(C)=O)C(OC(C)=O)C(OC(C)=O)C(COC(C)=O)OC(C)=O` (stereo unspecified), for which the growth inhibition is -1.95% in test [1]; -1.15% in test [2]; -8.1% in test [3]; 27.8% in test [4]; -3.95% in test [5]; 13.8% in test [6].

`O=C1CSC(c2cccc(Cl)c2)N1N1C(=O)CSC1c1cccc(Cl)c1` (stereo unspecified): the growth inhibition is 6.3% in test [1]; 19.4% in test [2]; -7.15% in test [3]; -0.6% in test [4]; 2.05% in test [5]; 13.4% in test [6].

Consider `O=C(Nc1ccccc1)C1C2C=CC(C2)C1C(=O)Nc1ccccc1` (stereo unspecified), for which the growth inhibition in test [1] is 0.2%; in test [2], 27.9%; in test [3], 5.05%; in test [4] it was -11.7%; in test [5], 21.4%; in test [6] it was -8.25%.

For the compound `C/C(CC/C(C)=N/O)=N\O`, the growth inhibition was 6.4% in test [1]; 4.25% in test [2]; -0.55% in test [3]; -9.45% in test [4]; 11.6% in test [5]; 9.7% in test [6].

Regarding `CN(/N=C/c1ccccc1)c1nnnn1-c1ccccc1`, the growth inhibition was 3.2% in test [1]; -5.7% in test [2]; -5.85% in test [3]; 33% in test [4]; 0.6% in test [5]; 9.9% in test [6].

For `CC(=O)Nc1ccc(N=C2c3ccccc3-c3ccc([N+](=O)[O-])cc32)cc1`, the growth inhibition in test [1] was -6.1%; in test [2] it was -10.8%; in test [3], 11.2%; in test [4] it was -11.7%; in test [5] it was -5.7%; in test [6], -13.6%.

For `CC[C@@H](C)[C@H]([C@H](CC(=O)N1CCC[C@@H]1[C@@H](OC)[C@H](C)C(=O)N[C@H](Cc1ccccc1)c1nccs1)OC)N(C)C(=O)[C@H](NC(=O)[C@@H](C(C)C)N(C)C)C(C)C`, the growth inhibition in test [1] is 6.95%; in test [2] it was -22.6%; in test [3], -2.2%; in test [4] it was 8.3%; in test [5], 20.3%; in test [6], 16.8%.
